Compound activity from PubChem.
Pf Dd2 inh – P. falciparum Dd2 growth inhibition; AID 1159554; SYBR Green, 72 h; stronger effect = lower value; activity change, % at 10 µM; 2.3% of 94,000 active; in the data active = activity change below about -80%; inconclusive = no clear call, values can overlap the other calls
T cruzi growth-1 – blocks T. cruzi growth in NIH3T3 culture | T. cruzi beta-gal in NIH3T3, GalScreen luminescence, 90 h | 5.9% of 77,000 active | inhibition, % at 8.34 µM | AID 624255;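 active = mean inhibition above about 93%, with at least 55% of replicates each passing it, limit read from the data, passing the limit was not always enough; inconclusive = only one of those two conditions holds; inactive = neither condition holds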
C diff growth – C. difficile growth inhibition; Clostridium difficile clinical isolate growth, OD600, 24 h; stronger effect = lower value; growth activity, negative = inhibition, % at 16 µg/mL (by protocol); 0.25% of 86,000 active; AID 1259249;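 active = mean growth activity at or below -80% and every replicate also at or below -80%; inconclusive = mean at or below -80% but some replicate above -80%; inactive = mean growth activity above -80%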;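 note: 0% = DMSO wells and -100% = levofloxacin 16 µg/mL wells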
T cruzi growth-2 – blocks T. cruzi growth in NIH3T3 host cells; 72% of 5,600 active; shares compounds with T cruzi growth-1; AID 651739; T. cruzi beta-gal in NIH3T3, GalScreen luminescence, 90 h; inhibition, % at 8.35 µM;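 active = mean replicate inhibition above about 95% and at least 55% of replicates individually reaching it, limit read from the data; inconclusive = only one of the two criteria is met; inactive = neither criterion is met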
T cruzi growth-3 – Trypanosoma cruzi proliferation inhibition; T. cruzi beta-gal in NIH3T3, GalScreen luminescence, 90 h; inhibition, % at 2.09 µM; 21% of 5,600 active; shares compounds with T cruzi growth-1;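 active = mean inhibition above about 95%, with at least 55% of replicates also reaching it, limit read from the data; inconclusive = meets just one of the two conditions; inactive = meets neither condition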;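 note: plate controls were neutral control median for no effect and positive control median for full effect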
NIH3T3 tox – NIH/3T3 (mouse) viability loss | shares compounds with T cruzi growth-1 | 14% of 5,600 active | AID 651742 | NIH/3T3 viability, CellTiter-Glo ATP luminescence, 90 h | cytotoxicity (signal decrease), % at 8.35 µM;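 active = mean signal decrease across replicates above about 35% based on untreated-well scatter, with enough replicates individually passing, limit read from the data; inconclusive = no rule stated though some were filed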;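 note: 0% = median of neutral control wells and 100% = median of positive control wells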
3T3 cytotox 2 – kills mouse NIH/3T3 fibroblasts | shares compounds with T cruzi growth-1 | NIH/3T3 viability, CellTiter-Glo ATP luminescence, 90 h | inhibition, % at 24.9 µM | 56% of 5,600 active;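 active = mean loss of cell viability signal at or above a set limit, and enough replicates individually reaching it; inconclusive = meets only the mean limit or only the replicate share; inactive = meets neither condition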;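 note: 0% = median of neutral control wells and 100% = median of positive control wells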
* marks the source's active call; other numbers are inactive results; ? = inconclusive; · = no result shown. In the library only some 6.7% were active in any assay of this set; here they are far more common.

SMILES	Pf Dd2 inh	T cruzi growth-1	C diff growth	T cruzi growth-2	T cruzi growth-3	NIH3T3 tox	3T3 cytotox 2
COc1ccc(S(=O)(=O)N(C)C[C@@H]2OCCCC[C@H](C)Oc3ccc(NC(=O)Nc4ccc(F)cc4)cc3C(=O)N([C@H](C)CO)C[C@H]2C)cc1	-79.7	73.1	6.1	·	·	·	·
CC(C)(C)[S@](=O)N1Cc2cc(C(=O)NCc3ccccc3F)nc(-c3cccc(-c4ccncc4)c3)c2[C@@H]1CCO	-77.3	99.2*	·	102.5*	90.5	19.9	103.2*
O=C(NC[C@@H]1[C@@H](c2ccccc2)[C@@H](CO)N1C(=O)C1CCC1)NC1CCCC1	13.6	16.9	-4.9	·	·	·	·
C[C@H]1CN([C@@H](C)CO)S(=O)(=O)c2ccc(-c3ccncc3)cc2O[C@@H]1CN(C)C(=O)Nc1ccc(F)cc1	-13.4	104.6*	8.0	102.2*	88.8	15.1	?
O=C(C[C@@H]1C[C@H]2c3cc(NC(=O)Cc4ccncc4)ccc3O[C@H]2[C@@H](CO)O1)NCc1cccnc1	8.0	6.6	1.0	·	·	·	·
Cc1cccc(-c2ccc([C@H]3[C@@H](CO)N4CCCCN(C(=O)NC(C)C)C[C@@H]34)cc2)c1	0.7	91.5	-20.0	·	·	·	·
C/C=C/c1ccc([C@H]2[C@@H](CO)N3CCCCN(S(=O)(=O)c4cccc(C)c4)C[C@H]23)cc1	-72.1	102.4*	17.4	101.0*	89.9	17.8	104.1*
COc1ccc(NC(=O)N(C)C[C@@H]2Oc3ncc(C#Cc4ccc(C(F)(F)F)cc4)cc3C(=O)N([C@H](C)CO)C[C@@H]2C)cc1	-72.8	108.1*	20.7	101.5*	?	10.3	104.2*
COc1cccc(S(=O)(=O)N[C@H]2CC[C@@H](CC(=O)NCc3ccccc3)O[C@@H]2CO)c1	-5.3	23.9	-2.3	·	·	·	·
COc1ccc2c3c([nH]c2c1)[C@H](CO)N(C(=O)c1cccc(F)c1)CC31CN(C(=O)CC2CC2)C1	-77.9	·	-12.0	·	·	·	·
C[C@@H]1CN([C@H](C)CO)C(=O)c2cc(C3=CCCCC3)cnc2O[C@H]1CN(C)Cc1cccc(F)c1	-24.5	89.4	5.7	·	·	·	·
C[C@H]1CCCCO[C@@H](CN(C)C(=O)Nc2ccc(C(F)(F)F)cc2)[C@@H](C)CN([C@@H](C)CO)C(=O)c2cc(NC(=O)C3CCCCC3)ccc2O1	-82.9*	96.5*	0.3	103.5*	104.9*	7.2	1.8
O=C(Nc1ccccc1)N1CCCCN2[C@@H](CO)[C@H](c3ccc(-c4ccccc4)cc3)[C@@H]2C1	-43.6	99.2*	28.6	91.2	73.7	43.6*	102.8*
CCCNC(=O)N1[C@H](CO)[C@H](c2ccc(C3=CCCCC3)cc2)[C@@H]1C#N	0.0	56.4	0.4	·	·	·	·
COc1ccc(S(=O)(=O)Nc2ccc3c(c2)C(=O)N([C@H](C)CO)C[C@@H](C)[C@@H](CN(C)Cc2ccc(Cl)c(Cl)c2)O3)cc1	15.9	72.3	8.1	·	·	·	·
CO[C@@H](CN(C)S(=O)(=O)c1ccc(C)cc1)[C@H](C)CN(C(=O)Nc1ccccc1F)[C@@H](C)CO	6.9	40.2	·	·	·	·	·
C/C=C/c1ccc([C@@H]2[C@@H](CO)N(C(C)=O)C23CN(C(=O)NC2CCCC2)C3)cc1	13.1	·	2.3	·	·	·	·
C[C@H]1CCCCO[C@H](CN(C)C(=O)C2CCCCC2)[C@@H](C)CN([C@@H](C)CO)C(=O)c2cc(NC(=O)Nc3cccc4ccccc34)ccc2O1	-75.5	?	-8.4	98.1*	103.6*	8.9	29.2
CC(=O)N1CC2(C1)[C@@H](c1ccc(-c3ccc(C#N)cc3)cc1)[C@H](CO)N2C(=O)C1CC1	7.1	·	4.0	·	·	·	·
COCC#Cc1ccc(CC[C@H]2O[C@H]3CC[C@@H](CO)O[C@H]3C[C@@H]2n2cc(C(C)(C)O)nn2)cc1	-39.5	·	3.7	·	·	·	·
O=C(c1ccccn1)N1CC(=O)N2[C@H](CO)[C@H](c3ccc(C#Cc4ccccc4)cc3)[C@@H]2C1	-27.8	·	-1.2	·	·	·	·
C[C@H]1CN([C@@H](C)CO)S(=O)(=O)c2ccc(C#CC3CC3)cc2O[C@H]1CN(C)C(=O)C1CCC1	-37.9	94.7	-1.5	·	·	·	·
CN1c2ccc(-c3ccccc3F)cc2[C@@H]2[C@@H](CCN2S(=O)(=O)c2ccccc2F)[C@@H]1CO	3.3	115.9*	-2.5	100.1*	64.3	?	40.8*
C[C@H]1CN([C@@H](C)CO)C(=O)c2cc(NC(=O)Nc3ccc(F)cc3)ccc2O[C@H]1CN(C)Cc1ccc(Cl)c(Cl)c1	18.2	63.1	20.7	·	·	·	·
C[C@@H]1CCCCO[C@@H](CN(C)Cc2ccc(C(=O)O)cc2)[C@@H](C)CN([C@@H](C)CO)C(=O)c2cc(NC(=O)C3CCCCC3)ccc2O1	13.4	-1.6	-1.6	·	·	·	·
SMILES	Pf Dd2 inh	T cruzi growth-1	C diff growth	T cruzi growth-2	T cruzi growth-3	NIH3T3 tox	3T3 cytotox 2
C[C@@H]1CCCCO[C@@H](CN(C)Cc2ccc(C(F)(F)F)cc2)[C@H](C)CN([C@@H](C)CO)C(=O)c2cc(N(C)C)ccc2O1	-2.4	93.1	16.8	·	·	·	·
O=C(C[C@H]1C=C[C@H](NC(=O)CCN2CCCCC2)[C@@H](CO)O1)Nc1ccccc1	42.1	·	0.7	·	·	·	·
CCCNC(=O)C[C@H]1C[C@@H]2c3cc(NC(=O)Nc4ccc(OC)cc4)ccc3O[C@@H]2[C@H](CO)O1	-2.2	34.3	1.2	·	·	·	·
C[C@@H]1CN([C@@H](C)CO)C(=O)c2cc(NS(=O)(=O)c3ccc(Cl)cc3)ccc2O[C@H]1CN(C)Cc1ccc(Oc2ccccc2)cc1	14.5	72.0	29.7	·	·	·	·
COc1ccc(S(=O)(=O)Nc2ccc3c(c2)C(=O)N([C@@H](C)CO)C[C@@H](C)[C@H](CN(C)S(=O)(=O)c2ccc(F)cc2)OCCCC[C@@H](C)O3)cc1	-12.4	107.6*	2.9	114.1*	64.8	10.8	22.9
C[C@@H]1CN([C@@H](C)CO)C(=O)c2cc(NC(=O)Nc3ccc(F)cc3)ccc2O[C@@H](C)CCCCO[C@H]1CN(C)Cc1ccc(C(F)(F)F)cc1	?	109.5*	·	99.6*	112.2*	25.2	19.3
COc1ccc(S(=O)(=O)N(C)C[C@@H]2OCCCC[C@@H](C)Oc3ccc(NS(=O)(=O)c4ccc(Cl)cc4)cc3C(=O)N([C@@H](C)CO)C[C@@H]2C)cc1	-75.6	·	-2.6	·	·	·	·
COCC#Cc1ccc([C@@H]2[C@@H](CO)N3CCCCN(Cc4cccnc4)C[C@H]23)cc1	4.6	-8.7	-0.5	·	·	·	·
CNC[C@@H]1OCCCC[C@@H](C)Oc2ccc(NS(=O)(=O)c3ccc(OC)cc3)cc2C(=O)N([C@@H](C)CO)C[C@H]1C	16.1	-7.7	-1.8	·	·	·	·
C[C@@H]1CCCCO[C@H](CN(C)C(=O)C2CCCCC2)[C@H](C)CN([C@H](C)CO)C(=O)c2cc(NC(=O)Nc3cccc4ccccc34)ccc2O1	-89.5*	116.9*	-0.1	105.1*	112.8*	-27.9	-17.7
COc1cccc(-c2ccc([C@H]3[C@@H](CO)N4CCCCN(C(=O)NC(C)C)C[C@H]34)cc2)c1	11.5	116.7*	9.9	107.6*	68.9	-6.3	60.5*
O=C(Nc1ccccc1)N1CCCCN2[C@@H](CO)[C@@H](c3ccc(-c4ccncc4)cc3)[C@@H]2C1	25.6	?	0.1	91.4	68.9	8.6	18.6
COc1ccc(NC(=O)Nc2ccc3c(c2)C(=O)N([C@@H](C)CO)C[C@@H](C)[C@H](CN(C)Cc2ccc4c(c2)OCO4)OCCCC[C@@H](C)O3)cc1	-68.2	91.2	1.7	·	·	·	·
Cc1noc(C)c1S(=O)(=O)N(C)C[C@@H]1OCCCC[C@@H](C)Oc2ccc(NS(=O)(=O)c3cccs3)cc2C(=O)N([C@@H](C)CO)C[C@@H]1C	-35.2	·	6.5	·	·	·	·
